The text below walks through data of PubChem BioAssay (NCI).

The panel holds about 83,000 compounds, 20% with a hit somewhere; the sample as a whole holds those more often.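 Note: values are percent growth. 100 is the growth of untreated cells, values between 100 and 0 indicate rising inhibition; between -100 and 0 indicates cell death.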 Unmarked numbers belong to inactive results. Calls of active or inactive are those of the source. Rule for the calls: active = growth percent below 10; inactive = the rest.

Some test systems named below: DU-145 prostate; K-562 leukemia; MALME-3M melanoma; MDA-MB-231 breast; RXF 393 renal; SF-268 CNS; SF-295 CNS; SF-539 CNS; UACC-257 melanoma; M14 melanoma.
What all share (experiment): NCI-60 one-dose screen, 48 h (100 = growth as untreated, 0 = no growth, -100 = all killed)
Common to all, as to conditions: 10 µM unless noted

Consider `O=C(c1cccc(O)c1O)c1cn(Cc2ccc(F)cc2)c2cccc(O)c12`, for which the growth is 36.2% in the assay with DU-145 prostate; 22.1% in the assay on K-562 leukemia; 58.9% in the assay on MALME-3M melanoma; 39.1% in the assay on MDA-MB-231 breast; 70% in the assay with RXF 393 renal; 26.3% with SF-268 CNS. The growth is 41.9% in the assay on SF-295 CNS, 13.8% in the assay on SF-539 CNS, 34.4% in the assay with UACC-257 melanoma and -64.3% (active) in the assay on M14 melanoma.

As for `CC(C)(C)N1CC1C#N` (stereo not given), the growth in the assay on DU-145 prostate was 105%; in the assay on K-562 leukemia, 99%; in the assay on MALME-3M melanoma it was 103%; in the assay on MDA-MB-231 breast it was 96.3%; in the assay on RXF 393 renal it was 107%; in the assay on SF-268 CNS, 101%. The growth in the assay with SF-295 CNS is 91.4%; in the assay on SF-539 CNS it was 103%; in the assay on UACC-257 melanoma it was 105%; in the assay with M14 melanoma, 110%.

As for `CC1(C)CN1P(=O)(N1CC1(C)C)N1CC1(C)C` (stereo not given), the growth with DU-145 prostate was 121%; in the assay on K-562 leukemia, 109%; with MALME-3M melanoma, 110%; in the assay with MDA-MB-231 breast it was 107%; in the assay on RXF 393 renal it was 119%; with SF-268 CNS, 106%. Also, the growth with SF-295 CNS was 115%; in the assay with SF-539 CNS it was 109%; with UACC-257 melanoma, 89.3%; in the assay with M14 melanoma, 98.8%.

`CC12CCC=CC1CCC1C2CCC2(C)C(c3ccc(=O)oc3)CCC12O` (stereo not given): the growth is -97.4% (active) with DU-145 prostate; 0.925% (active) with K-562 leukemia; -48.4% (active) in the assay with MALME-3M melanoma; -5.15% (active) in the assay with MDA-MB-231 breast; -47.2% (active) in the assay with RXF 393 renal; -62.8% (active) in the assay with SF-268 CNS. Moreover, the growth is -60% (active) with SF-295 CNS, -90.3% (active) with SF-539 CNS, -70.3% (active) in the assay with UACC-257 melanoma and -30.3% (active) with M14 melanoma.

In the case of `Cn1cc(-c2csc(-c3cn(CCN4CCOCC4)c4ccc(F)cc34)n2)c2cccnc21`, the growth in the assay on DU-145 prostate is 40.1%; in the assay on K-562 leukemia, 9.34% (active); in the assay on MALME-3M melanoma it was 53%; in the assay with MDA-MB-231 breast, 35.1%; in the assay with RXF 393 renal, 71%; in the assay on SF-268 CNS, 41.7%. In addition, the growth with SF-295 CNS is 29.2%; with SF-539 CNS, 61.5%; in the assay with UACC-257 melanoma, 71%; in the assay with M14 melanoma, 8.08% (active).

As to `O=C1C(=Cc2cn(Cc3ccccc3)c3ccccc23)C(=O)N(Cc2ccccc2)C(=O)N1Cc1ccccc1`, the growth in the assay on DU-145 prostate was 110%; in the assay on K-562 leukemia, 81.5%; in the assay with MALME-3M melanoma, 105%; with MDA-MB-231 breast, 89.3%; in the assay with RXF 393 renal, 57.6%; with SF-268 CNS, 87.5%. For the same compound, the growth in the assay on SF-295 CNS is 34.4%; in the assay on SF-539 CNS, 83.5%; in the assay on UACC-257 melanoma it was 52.9%; in the assay on M14 melanoma, 104%.

Take `COC(=O)[C@@H](C)C[C@H](Cc1ccccc1)NC(=O)c1csc([C@@H](C[C@H](C(C)C)N(C)C(=O)[C@H](C)NC(=O)[C@H]2CCCN2C)OC(C)=O)n1`: the growth in the assay on DU-145 prostate is 51.6%; in the assay with K-562 leukemia it was 11.5%; in the assay with MALME-3M melanoma, 56.2%; in the assay with MDA-MB-231 breast, 63.6%; in the assay with RXF 393 renal, 21.8%; in the assay with SF-268 CNS, 53.9%. Moreover, the growth was 31.1% in the assay with SF-295 CNS, 39.9% in the assay with SF-539 CNS, 36.4% in the assay on UACC-257 melanoma and 37.5% in the assay on M14 melanoma.

In the case of `C/C(=C\c1cc(C(F)(F)F)nn1CCNC(=O)OC(C)(C)C)[C@@H]1C[C@@H]2O[C@]2(C)CCC[C@H](C)[C@H](O)[C@@H](C)C(=O)C(C)(C)[C@@H](O)CC(=O)O1`, the growth is 63.2% in the assay with DU-145 prostate; 31.9% in the assay with K-562 leukemia; 70% in the assay on MALME-3M melanoma; 58.8% with MDA-MB-231 breast; 53.2% in the assay on RXF 393 renal; 60.4% in the assay with SF-268 CNS. Besides, the growth is 75.5% in the assay on SF-295 CNS, 57.5% in the assay with SF-539 CNS, 83.5% in the assay with UACC-257 melanoma and 50.1% in the assay on M14 melanoma.

On to `C[C@]12CCc3sc(-c4ccccc4O)nc3C1=CC[C@@H]1[C@@H]2CC[C@]2(C)C(=O)CC[C@@H]12`, for which the growth in the assay with DU-145 prostate is 107%; in the assay on K-562 leukemia, 95.8%; in the assay on MALME-3M melanoma it was 102%; with MDA-MB-231 breast, 103%; in the assay with RXF 393 renal, 107%; in the assay with SF-268 CNS, 100%. In addition, the growth in the assay on SF-295 CNS is 100%; in the assay on SF-539 CNS, 105%; in the assay on UACC-257 melanoma it was 107%; in the assay with M14 melanoma, 106%.

Take `CCn1nccc1NC(=O)C(=O)c1cn(Cc2ccc(F)cc2)c2cccc(OC)c12`: the growth is 106% in the assay with DU-145 prostate; 79.9% in the assay with K-562 leukemia; 109% with MALME-3M melanoma; 91.9% with MDA-MB-231 breast; 90.1% in the assay on RXF 393 renal; 98.1% with SF-268 CNS. The growth with SF-295 CNS was 106%; in the assay on SF-539 CNS it was 98.1%; in the assay on UACC-257 melanoma, 97.6%; with M14 melanoma it was 88.1%.

As to `CC(=O)Nc1ccc(NC(=O)c2ccc([As](O)O)cc2)cc1`, the growth with DU-145 prostate was 108%; in the assay with K-562 leukemia, 33.1%; in the assay on MALME-3M melanoma, 113%; in the assay on MDA-MB-231 breast it was 88.3%; in the assay on RXF 393 renal, 47.6%; with SF-268 CNS, 109%. Further, the growth is 118% with SF-295 CNS, 88.8% in the assay on SF-539 CNS, 104% with UACC-257 melanoma and 101% in the assay with M14 melanoma.

As for `Oc1c(CCl)cc(Cl)cc1CCl`, the growth with DU-145 prostate was 122%; in the assay with K-562 leukemia it was 99.3%; in the assay on MALME-3M melanoma, 110%; with MDA-MB-231 breast, 104%; in the assay on RXF 393 renal, 119%; in the assay on SF-268 CNS, 104%. Further, the growth in the assay on SF-295 CNS is 106%; in the assay with SF-539 CNS, 104%; in the assay with UACC-257 melanoma, 131%; with M14 melanoma it was 108%.

For `O=[N+]([O-])c1cnc[nH]1`, the growth with DU-145 prostate is 116%; in the assay with K-562 leukemia, 123%; in the assay on MALME-3M melanoma it was 112%; in the assay on MDA-MB-231 breast, 101%; with RXF 393 renal it was 128%; in the assay on SF-268 CNS it was 106%. The growth is 104% in the assay on SF-295 CNS, 110% in the assay with SF-539 CNS, 103% with UACC-257 melanoma and 119% in the assay on M14 melanoma.

Regarding `CCC(=O)Nc1ccc(Cl)c(Cl)c1`, the growth in the assay with DU-145 prostate is 115%; with K-562 leukemia, 97.6%; in the assay on MALME-3M melanoma, 102%; in the assay with MDA-MB-231 breast, 92.2%; with RXF 393 renal it was 101%; in the assay with SF-268 CNS, 105%. Moreover, the growth in the assay with SF-295 CNS is 98.3%; with SF-539 CNS, 92.4%; in the assay on UACC-257 melanoma, 102%; in the assay with M14 melanoma, 103%.

For `COc1ccc([As]=[As]c2ccc(OC)c(NCS(=O)(=O)O)c2)cc1NCS(=O)(=O)O` (stereo not given), the growth in the assay on DU-145 prostate was 43.1%; in the assay with K-562 leukemia, -2.74% (active); with MALME-3M melanoma it was -44.6% (active); with MDA-MB-231 breast it was 4.41% (active); in the assay on RXF 393 renal, -17.9% (active); in the assay on SF-268 CNS, 17.8%. Further, the growth in the assay on SF-295 CNS was 80%; with SF-539 CNS, 2.54% (active); in the assay on UACC-257 melanoma, 27.6%; in the assay with M14 melanoma it was 19.2%.

Regarding `CNC12C3C4C1C1C2C3C41C(=O)N[C@H](C(=O)N(C)[C@H](C[C@@H](OC(C)=O)c1nc(C(=O)N[C@@H](Cc2ccccc2)C[C@H](C)C(=O)OC)cs1)C(C)C)C1CC1` (stereo not given in full), the growth in the assay with DU-145 prostate is -1.19% (active); in the assay on K-562 leukemia it was 0.86% (active); in the assay on MALME-3M melanoma, 34%; with MDA-MB-231 breast it was 0.928% (active); in the assay with RXF 393 renal it was 25.5%; in the assay with SF-268 CNS, 14.4%. The growth in the assay on SF-295 CNS is 7.26% (active); with SF-539 CNS, -1.2% (active); in the assay with UACC-257 melanoma, 41.1%; with M14 melanoma it was 4.03% (active).

Consider `N#C[Se]CCN1C(=O)c2ccccc2C1=O`, for which the growth in the assay on DU-145 prostate was 35.1%; in the assay on K-562 leukemia it was 26.1%; in the assay on MALME-3M melanoma, 17.7%; with MDA-MB-231 breast it was 55.9%; in the assay on RXF 393 renal it was -9.88% (active); with SF-268 CNS it was 20.2%. In addition, the growth in the assay with SF-295 CNS was 6.62% (active); with SF-539 CNS, 33.4%; in the assay on UACC-257 melanoma it was 7.13% (active); in the assay with M14 melanoma, 25.5%.
